PubChem BioAssay AID1878 (Sanford-Burnham Center for Chemical Genomics, 2009)
The campaign covered roughly 1,000 compounds. About 200 (20%) were called active. Cut-off read from the data, not from the text of the source: active = inhibition above about 55%; inactive = the rest. Only a sample is shown. Results with a measured potency or affinity are listed apart.

These molecules were tested against Dual specificity protein phosphatase 3 (Homo sapiens) (UniProt P51452) (assay: VHR1 phosphatase inhibitors, biochemical (AID 1878)). Conditions: recombinant VHR phosphatase, fluorogenic substrate; at 13.3 µM; active compounds read high.
Dual specificity protein phosphatase 3 (Homo sapiens), sequence (P51452 whole entry, looked up): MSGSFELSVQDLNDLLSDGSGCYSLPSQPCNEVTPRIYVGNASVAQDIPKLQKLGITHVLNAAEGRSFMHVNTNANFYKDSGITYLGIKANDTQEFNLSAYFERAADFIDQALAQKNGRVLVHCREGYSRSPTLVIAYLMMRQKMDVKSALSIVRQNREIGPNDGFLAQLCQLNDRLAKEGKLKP

**Q.** Which inhibition does the source give for `CC(C)(C)NC(=S)N1CCC(C(=O)c2ccc(F)cc2)CC1` here?
**A.** Its inhibition is -7.6% (inactive).

**Q.** `CN(C)C(=O)/C(=C/c1ccc(-c2cccc([N+](=O)[O-])c2)o1)NC(=O)c1ccccc1` was tested. Which inhibition did it give?
**A.** The inhibition was 1.2% (inactive).

**Q.** With `O=C1CCCN1CCC(=O)N1CCCC(CO)(Cc2ccccc2)C1` (centres undefined) as the molecule, how does the inhibition read?
**A.** Its inhibition is 26.9% (inactive).

**Q.** How did the inhibition turn out when `CCOc1ccc(CCNC(=O)CS(=O)Cc2nc(-c3ccc(OC)c(OC)c3)oc2C)cc1OCC` (centres undefined) was run?
**A.** The inhibition was 8.4% (inactive).

**Q.** How did the inhibition turn out when `Cc1nn(C)c(C)c1CCC(=O)N1CCCC(N2CCN(c3ccc(F)cc3)CC2)C1` (centres undefined) was run?
**A.** The inhibition was -3.3% (inactive).

**Q.** For `O=C(CCc1nnc2ccc(NCc3ccccc3)nn12)NC1CCCCC1`, which inhibition is on record?
**A.** Its inhibition is 4.6% (inactive).

**Q.** With `COc1ccccc1C(=O)NNC(=O)CCN1C(=O)/C(=C\c2ccccc2)SC1=S` as the molecule, how does the inhibition read?
**A.** Its inhibition is 38.1% (inactive).

**Q.** For `COc1ccc(S(=O)(=O)NCC2CCCN(Cc3cn(C)nc3C)C2)cc1` (centres undefined), which inhibition is on record?
**A.** The inhibition was 0.5% (inactive).

**Q.** `O=C(c1cccc([N+](=O)[O-])c1)c1ccc2c(c1)C(=O)N(c1c[nH]c(=O)[nH]c1=O)C2=O` was tested. Which inhibition did it give?
**A.** Its inhibition is -0.9% (inactive).

**Q.** With `Oc1ccc(/C=N/Nc2ncc(Cl)cc2Cl)cc1` as the molecule, how does the inhibition read?
**A.** The inhibition was 14.3% (inactive).

**Q.** For `CC1CCCN(CCCNC(=O)c2ccc3c(c2)N(Cc2ccccc2F)C(=O)c2ccccc2S3(=O)=O)C1` (centres undefined), which inhibition is on record?
**A.** Its inhibition is -12.5% (inactive).

**Q.** With `COc1ccccc1N(CC(O)CN1CCC(C)CC1)S(=O)(=O)c1ccccc1` (centres undefined) as the molecule, how does the inhibition read?
**A.** The inhibition was -7.2% (inactive).

**Q.** With `COc1cc(/C=N/NC(=O)c2ccc3c(c2)OCO3)ccc1O` as the molecule, how does the inhibition read?
**A.** Its inhibition is -2% (inactive).

**Q.** For `CC1=CC(=O)c2c(O)ccc(O)c2C1=O`, which inhibition is on record?
**A.** Its inhibition is 65.2% (active).

**Q.** `COc1ccc(-n2nc(C(=O)Nc3ccc(OC)c(OC)c3)c3c4ccccc4n(C)c3c2=O)cc1` was tested. Which inhibition did it give?
**A.** The inhibition was 94.9% (active).

**Q.** How did the inhibition turn out when `O=C(CC12CC3CC(CC(C3)C1)C2)NCc1ccc(F)cc1` was run?
**A.** The inhibition was -9.3% (inactive).

**Q.** How did the inhibition turn out when `COC(=O)c1ccc(COc2ccc(C(C)(C)C)cc2)o1` was run?
**A.** The inhibition was 29.7% (inactive).

**Q.** `CCOc1ccc(C(=O)NC2CCN(CC(=O)NCc3ccccc3)CC2)cc1` was tested. Which inhibition did it give?
**A.** The inhibition was -7.3% (inactive).

**Q.** `CCc1c(C)nc2c(-c3ccccc3)c(-c3ccccc3)[nH]n2c1=O` was tested. Which inhibition did it give?
**A.** The inhibition was 1.4% (inactive).

**Q.** With `CN(C)C1(CNCC(O)c2ccccc2)CCCCC1` (centres undefined) as the molecule, how does the inhibition read?
**A.** Its inhibition is 6.5% (inactive).

**Q.** Which inhibition does the source give for `CC1CCCCN1CC(O)COc1ccc(OCC(O)CN2CCCCC2C)cc1` (centres undefined) here?
**A.** Its inhibition is -5.3% (inactive).

**Q.** `Cc1cc(OCC(=O)Nc2ccc(N3CCN(C(=O)c4ccco4)CC3)cc2)cc(C)c1Cl` was tested. Which inhibition did it give?
**A.** The inhibition was 94.6% (active).

**Q.** With `CC(C)(C)c1ccc(O)c(N=Cc2c(O)ccc3ccccc23)c1` as the molecule, how does the inhibition read?
**A.** The inhibition was -0.4% (inactive).

**Q.** `CSc1ccc(NC(=O)N2CCN(c3nc4ccccc4s3)CC2)cc1` was tested. Which inhibition did it give?
**A.** Its inhibition is 5% (inactive).

**Q.** With `Fc1cccc(/C=N/n2c(C3CCCCC3)n[nH]c2=S)c1` as the molecule, how does the inhibition read?
**A.** Its inhibition is 0.6% (inactive).

**Q.** With `Cc1ccc(N2C(=O)CC(N3CCN(S(=O)(=O)c4ccccc4)CC3)C2=O)c(C)c1` (centres undefined) as the molecule, how does the inhibition read?
**A.** The inhibition was -2.4% (inactive).

**Q.** How did the inhibition turn out when `N=C1/C(=C\c2ccc(-c3ccc(C(=O)O)cc3)o2)C(=O)N=C2SC=C(c3ccccc3)N12` was run?
**A.** Its inhibition is 97.1% (active).

**Q.** `O=[N+]([O-])c1ccc(Oc2cccc3cccnc23)c(Cl)c1` was tested. Which inhibition did it give?
**A.** Its inhibition is -14.5% (inactive).

**Q.** Which inhibition does the source give for `CCOc1ccccc1NC(=O)Nc1cc(C(=O)O)ccc1C` here?
**A.** The inhibition was -10.9% (inactive).

**Q.** `CCN(CC(=O)Nc1ccc2c(c1)OCCO2)C(=O)COc1ccc(C)cc1` was tested. Which inhibition did it give?
**A.** Its inhibition is 7.4% (inactive).

**Q.** `Cc1ccc(CN2C(=O)CC(Nc3ccc(N4CCOCC4)cc3)C2=O)cc1` (centres undefined) was tested. Which inhibition did it give?
**A.** The inhibition was 1.9% (inactive).

**Q.** `Cc1ccc2oc(C(=O)N3CCN(C)C[C@@H]3C(C)C)c(C)c2c1` was tested. Which inhibition did it give?
**A.** Its inhibition is -13.8% (inactive).

**Q.** For `COC(=O)C1(CO)NC(c2ccc(C)cc2)C2C(=O)N(c3ccccc3)C(=O)C21` (centres undefined), which inhibition is on record?
**A.** The inhibition was -3.3% (inactive).

**Q.** `CCCN1CCC(NC(=O)CC2C(=O)NCCN2Cc2ccccc2C)CC1` (centres undefined) was tested. Which inhibition did it give?
**A.** The inhibition was -11.6% (inactive).

**Q.** Which inhibition does the source give for `COc1ccccc1CCNC(=O)c1cc(-c2ccncc2)nc2ccc(Br)cc12` here?
**A.** Its inhibition is 70.1% (active).

**Q.** `O=S(=O)(NC(=NCc1ccccc1)c1ccccc1)c1ccccc1` was tested. Which inhibition did it give?
**A.** The inhibition was -7.7% (inactive).

**Q.** `CCOc1ccccc1NC(=O)c1cc(-c2ccncc2)nc2c(Cl)cccc12` was tested. Which inhibition did it give?
**A.** The inhibition was 34.3% (inactive).

**Q.** Which inhibition does the source give for `Cc1cc(C)c(S(=O)(=O)/N=C2/C=C(Sc3ncn[nH]3)C(=O)c3ccccc32)cc1C` here?
**A.** Its inhibition is 15.8% (inactive).

**Q.** For `COc1ccccc1N1CCN(C2CCCN(C(=O)CCC(=O)N(C)C)C2)CC1` (centres undefined), which inhibition is on record?
**A.** The inhibition was -13.2% (inactive).

**Q.** How did the inhibition turn out when `O=C(Nc1ccc(Cl)c(Cl)c1)Nc1ccccn1` was run?
**A.** Its inhibition is 3.2% (inactive).

**Q.** How did the inhibition turn out when `CN(C)CCNC(=O)c1cccc(S(=O)(=O)Nc2ccc(F)cc2)c1` was run?
**A.** Its inhibition is -5.8% (inactive).

**Q.** Which inhibition does the source give for `O=C(NN1C(=O)C2C(C1=O)C1C=CC2C12CC2)c1ccccc1` (centres undefined) here?
**A.** Its inhibition is 3.2% (inactive).

**Q.** For `O=C(Nc1ccncc1)c1cc(-c2ccccn2)nc2ccc(Br)cc12`, which inhibition is on record?
**A.** The inhibition was 84.4% (active).

**Q.** For `CCOc1ccc(C(=O)OCC(=O)NCc2ccco2)cc1OCC`, which inhibition is on record?
**A.** The inhibition was 3.1% (inactive).

**Q.** With `O=C(C1CC1)N1N=C(c2cccc(Br)c2)CC1(O)C(F)(F)F` (centres undefined) as the molecule, how does the inhibition read?
**A.** The inhibition was 2.7% (inactive).

**Q.** How did the inhibition turn out when `C=CCN(C(=O)CNC(=O)c1cccs1)C(C(=O)NC(C)(C)C)c1ccccc1` (centres undefined) was run?
**A.** The inhibition was -6% (inactive).

**Q.** How did the inhibition turn out when `S=c1[nH]nc(-c2ccccc2)n1/N=C/c1c[nH]c2ccccc12` was run?
**A.** The inhibition was 1.6% (inactive).

**Q.** For `O=C(COc1ccc2c(-c3ccccc3)cc(=O)oc2c1)Nc1ccc(CCO)cc1`, which inhibition is on record?
**A.** The inhibition was 84.8% (active).

**Q.** Which inhibition does the source give for `COc1ccc(/C=C2\SC(=S)N(CCC(=O)Nc3cccc(C(=O)O)c3)C2=O)cc1` here?
**A.** The inhibition was 86.4% (active).

**Q.** How did the inhibition turn out when `COc1ccc(-c2ccnc3[nH]n(-c4ccccc4)c(=O)c23)cc1` was run?
**A.** Its inhibition is 7.3% (inactive).

**Q.** With `O=C(Cn1c2ccccc2c(=O)c2ccccc21)N/N=C/c1cc([N+](=O)[O-])ccc1N1CCCCCC1` as the molecule, how does the inhibition read?
**A.** The inhibition was 99.4% (active).

**Q.** `Nn1c(SCC(=O)Nc2ccccc2F)nnc1C1CCCCC1` was tested. Which inhibition did it give?
**A.** The inhibition was 18.2% (inactive).

**Q.** `Cc1ccc(-n2cccc2/C=C2\C(=N)N3N=C(c4ccco4)SC3=NC2=O)cc1` was tested. Which inhibition did it give?
**A.** Its inhibition is 98.9% (active).

**Q.** With `CCOC(=O)CCNC(=O)N1CCC(CCC(=O)NCc2ccc(F)cc2)CC1` as the molecule, how does the inhibition read?
**A.** Its inhibition is -0.1% (inactive).

**Q.** For `CCN(CC)CCC(=O)N1c2ccccc2CCc2ccc(NC(=O)OC(C)C)cc21`, which inhibition is on record?
**A.** Its inhibition is 3.9% (inactive).

**Q.** With `COc1ccc2c(c1)c(=O)oc1c(C)c(OCc3cc(C(=O)O)oc3C)ccc12` as the molecule, how does the inhibition read?
**A.** The inhibition was 40.3% (inactive).

**Q.** How did the inhibition turn out when `O=C(NCc1ccc(F)cc1)C1CCN(S(=O)(=O)c2cccc3nonc23)CC1` was run?
**A.** Its inhibition is 4.8% (inactive).

**Q.** With `Cc1ccc(C(C(=O)NC2CCCC2)N(Cc2ccc(F)cc2)C(=O)c2snc(C(N)=O)c2N)o1` (centres undefined) as the molecule, how does the inhibition read?
**A.** Its inhibition is 10.6% (inactive).

**Q.** Which inhibition does the source give for `COc1ccc(OCC(=O)Nc2nc3c(s2)CCCC3)cc1` here?
**A.** Its inhibition is 1.9% (inactive).
